Measured values published in PubChem BioAssay (EPA / NIEHS).
Inconclusive results are not listed. The source made the active and inactive calls. How the source made its calls, unless noted: active means hit-call score of the fitted dose curve at least 0.9, where 1 is the maximum; inconclusive means response in the unintended direction; inactive means score below 0.9.

Columns and labels:
[1] = target: Retinoic acid receptor alpha (Homo sapiens) (UniProt P10276); experiment: ATG_DR5_RAR_CIS: Attagene CIS-FACTORIAL HepG2 Assay for human Retinoic Acid Receptor Alpha (RARE), DR5 submotif (AID 2282934; active means hit-call score of the fitted dose curve at least 0.9, where 1 is the maximum; inactive means score below 0.9;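 on AC50: reporter responds to endogenous RAR alpha beta and gamma in HepG2 not RARA alone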); details: HepG2 Attagene cis-factorial RARE DR5 reporter, mRNA; actives raise or lower the signal
Sequence of Retinoic acid receptor alpha (Homo sapiens) (P10276 whole entry, looked up): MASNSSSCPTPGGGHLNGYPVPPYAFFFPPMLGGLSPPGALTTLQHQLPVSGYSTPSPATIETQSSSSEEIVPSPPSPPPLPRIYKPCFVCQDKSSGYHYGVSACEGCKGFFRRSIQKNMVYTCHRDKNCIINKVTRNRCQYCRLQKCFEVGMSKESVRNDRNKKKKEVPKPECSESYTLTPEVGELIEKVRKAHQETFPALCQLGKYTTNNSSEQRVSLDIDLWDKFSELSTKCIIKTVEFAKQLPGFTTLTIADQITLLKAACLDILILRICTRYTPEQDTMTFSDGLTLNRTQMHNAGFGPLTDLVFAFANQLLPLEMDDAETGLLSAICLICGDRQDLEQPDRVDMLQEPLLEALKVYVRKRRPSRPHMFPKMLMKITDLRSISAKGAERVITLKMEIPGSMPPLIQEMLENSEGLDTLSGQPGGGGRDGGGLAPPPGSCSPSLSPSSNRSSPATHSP
Outline: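 HepG2 cells transiently transfected with multiplexed reporter units under cis (DR5 RARE) promoters, so endogenous transcription factor activity is measured. After 24 h compound exposure, reporter mRNA is quantified by RT-PCR with fluorescent labelling and capillary electrophoresis; bidirectional fitting versus DMSO.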

[2] = ATG_GLI_CIS: Attagene CIS-FACTORIAL HepG2 Assay for human Zinc Finger Protein GLI1 (AID 2282945; active means hit-call score of the fitted dose curve at least 0.9, where 1 is the maximum; inactive means score below 0.9); details: HepG2, Attagene cis-factorial reporter mRNA, GLI element; actives raise or lower the signal
Outline: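 HepG2 cells transiently transfected with cis-promoter multiplexed reporter units report endogenous transcription factor activity. After 24 h chemical exposure, reporter mRNA was quantified by RT-PCR, 6-FAM labelling, HpaI digestion and capillary electrophoresis, with bidirectional fitting against DMSO.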

[3] = ATG_GRE_CIS: Attagene CIS-FACTORIAL HepG2 Assay for human Glucocorticoid Response Elements (GRE) (AID 2282947; active means hit-call score of the fitted dose curve at least 0.9, where 1 is the maximum; inactive means score below 0.9); details: HepG2 GRE cis-reporter, Attagene multiplex mRNA; actives raise or lower the signal
Outline: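 Cells (HepG2) bearing transfected cis-promoter reporter transcription units were treated with chemical for 24 hours. Reporter mRNA was measured via RT-PCR with capillary electrophoresis, and activity was fitted in both directions relative to DMSO.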

[4] = ATG_M_32_CIS: Attagene CIS-FACTORIAL HepG2 Assay for M32 Transcription Factor (Internal Marker) (AID 2282949; active means hit-call score of the fitted dose curve at least 0.9, where 1 is the maximum; inactive means score below 0.9;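 further: background control marker of the multiplexed CIS panel rather than a real target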); details: HepG2 Attagene cis-factorial M32 reporter, mRNA; actives raise or lower the signal
Outline: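 HepG2 transfectants (cis-regulated reporter transcription units) dosed 24 h. Reporter mRNA by RT-PCR plus CE, analysed as gain or loss relative to DMSO.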

[5] = ATG_MRE_CIS: Attagene CIS-FACTORIAL HepG2 Assay for human Metal Responsive Element (MRE) (AID 2282954; active means hit-call score of the fitted dose curve at least 0.9, where 1 is the maximum; inactive means score below 0.9); details: HepG2 MRE cis-reporter transcription, Attagene multiplex; actives raise or lower the signal
Outline: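 Cells were transfected with cis-promoter reporter transcription units, then dosed for 24 h. RNA was reverse-transcribed, amplified, fluorescently labelled and resolved by capillary electrophoresis, and activity was fitted in both directions relative to DMSO.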

[6] = ATG_PBREM_CIS: Attagene CIS-FACTORIAL HepG2 Assay for human Phenobarbital-responsive Enhancer Module (PBREM) (AID 2282955; active means hit-call score of the fitted dose curve at least 0.9, where 1 is the maximum; inactive means score below 0.9); details: HepG2 PBREM cis-reporter, Attagene multiplexed transcription; actives raise or lower the signal
Outline: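 Endogenous transcription factor activity was read from reporter transcripts in transiently transfected human HepG2 liver cells after 24 h dosing. RT-PCR products were fluorescently labelled, HpaI-cut and sized by capillary electrophoresis; activity fitted bidirectionally against DMSO baseline.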

[7] = ATG_RORE_CIS: Attagene CIS-FACTORIAL HepG2 Assay for human RAR-related Orphan Receptor Element (RORE) (AID 2282959; active means hit-call score of the fitted dose curve at least 0.9, where 1 is the maximum; inactive means score below 0.9); details: HepG2 Attagene cis-factorial RORE reporter, mRNA; actives raise or lower the signal
Outline: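 RORE reporter transcripts reflecting endogenous factor activity were read after 24 h compound exposure of transfected HepG2 cells, using reverse transcription, PCR, fluorescent labelling and capillary electrophoresis sizing. Gain or loss fitted against DMSO.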

[8] = target: Hepatocyte nuclear factor 4-alpha (Homo sapiens) (UniProt P41235); experiment: ATG_HNF4a_TRANS: Attagene TRANS-FACTORIAL HepG2 Assay for human Hepatocyte Nuclear Factor 4 alpha (HNF4a) (AID 2282982); details: HepG2 HNF4a transactivation reporter, mRNA readout
Sequence of Hepatocyte nuclear factor 4-alpha (Homo sapiens) (P41235 whole entry, looked up, the tested form may be a part): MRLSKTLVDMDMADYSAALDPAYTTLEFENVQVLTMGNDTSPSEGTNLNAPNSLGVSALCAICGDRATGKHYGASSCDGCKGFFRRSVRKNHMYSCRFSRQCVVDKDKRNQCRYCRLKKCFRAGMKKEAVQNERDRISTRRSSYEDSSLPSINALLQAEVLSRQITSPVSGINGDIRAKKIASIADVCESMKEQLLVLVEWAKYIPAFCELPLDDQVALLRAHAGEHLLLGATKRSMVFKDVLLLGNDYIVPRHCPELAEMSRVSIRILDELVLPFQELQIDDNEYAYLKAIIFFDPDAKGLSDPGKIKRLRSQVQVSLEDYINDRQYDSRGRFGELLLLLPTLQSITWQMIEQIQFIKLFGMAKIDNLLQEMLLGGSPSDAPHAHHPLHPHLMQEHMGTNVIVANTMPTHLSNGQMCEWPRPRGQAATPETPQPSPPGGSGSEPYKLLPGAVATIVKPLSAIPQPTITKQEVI
Outline: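 In this trans-factorial format, a chimeric HNF4a-GAL4 fusion drives a GAL4-UAS reporter in transfected HepG2 liver cells. After 24 h treatment, reporter mRNA induction is measured by RT-PCR with capillary electrophoresis, relative to DMSO.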

[9] = ATG_M_32_TRANS: Attagene TRANS-FACTORIAL HepG2 Assay for M32 Transcription Factor (Internal Marker) (AID 2282984); details: HepG2 Attagene TRANS M32 internal marker reporter
Outline: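 After 24 h dosing of transfected HepG2 cells, total RNA was reverse-transcribed, reporter sequences PCR-amplified, 6-FAM labelled by primer extension and HpaI-digested before capillary electrophoresis. Signal increase over DMSO was fitted.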

[10] = target: Nuclear respiratory factor 1 (Homo sapiens) (UniProt Q16656); experiment: ATG_NRF1_CIS: Attagene CIS-FACTORIAL HepG2 Assay for human Nuclear Respiratory Factor 1 (NRF1) Orphan Gene (AID 2282987; active means hit-call score of the fitted dose curve at least 0.9, where 1 is the maximum; inactive means score below 0.9); details: HepG2 NRF1 cis-element reporter, Attagene multiplex; actives raise or lower the signal
Sequence of Nuclear respiratory factor 1 (Homo sapiens) (Q16656 whole entry, looked up): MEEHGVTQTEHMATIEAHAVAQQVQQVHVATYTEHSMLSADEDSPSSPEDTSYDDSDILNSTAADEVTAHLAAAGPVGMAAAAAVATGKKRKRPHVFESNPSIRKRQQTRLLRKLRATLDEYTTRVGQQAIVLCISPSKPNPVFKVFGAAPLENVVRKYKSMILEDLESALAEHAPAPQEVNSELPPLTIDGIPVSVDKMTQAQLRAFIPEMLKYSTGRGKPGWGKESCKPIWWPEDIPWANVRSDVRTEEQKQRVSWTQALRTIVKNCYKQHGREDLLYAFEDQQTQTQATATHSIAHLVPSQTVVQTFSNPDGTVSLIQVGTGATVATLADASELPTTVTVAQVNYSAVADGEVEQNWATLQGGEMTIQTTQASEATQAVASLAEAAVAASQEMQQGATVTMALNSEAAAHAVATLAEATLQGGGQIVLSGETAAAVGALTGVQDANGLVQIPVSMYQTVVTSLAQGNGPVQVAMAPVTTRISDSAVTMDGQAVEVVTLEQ
Outline: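 Endogenous NRF1-driven reporter transcription in transfected HepG2 cells after 24 h treatment. Readout: RT-PCR products, 6-FAM labelled and resolved by capillary electrophoresis; changes fitted both directions relative to DMSO.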

[11] = target: human Peroxisome Proliferator-activated Receptor alpha (PPARa), PPARA (gene 5465) (UniProt Q07869); experiment: ATG_PPARa_TRANS: Attagene TRANS-FACTORIAL HepG2 Assay for human Peroxisome Proliferator-activated Receptor alpha (PPARa) (AID 2283001);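 on AC50: potency for gain of reporter signal over DMSO so agonist or activator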
Sequence of human Peroxisome Proliferator-activated Receptor alpha (PPARa), PPARA (gene 5465) (Q07869 whole entry, looked up): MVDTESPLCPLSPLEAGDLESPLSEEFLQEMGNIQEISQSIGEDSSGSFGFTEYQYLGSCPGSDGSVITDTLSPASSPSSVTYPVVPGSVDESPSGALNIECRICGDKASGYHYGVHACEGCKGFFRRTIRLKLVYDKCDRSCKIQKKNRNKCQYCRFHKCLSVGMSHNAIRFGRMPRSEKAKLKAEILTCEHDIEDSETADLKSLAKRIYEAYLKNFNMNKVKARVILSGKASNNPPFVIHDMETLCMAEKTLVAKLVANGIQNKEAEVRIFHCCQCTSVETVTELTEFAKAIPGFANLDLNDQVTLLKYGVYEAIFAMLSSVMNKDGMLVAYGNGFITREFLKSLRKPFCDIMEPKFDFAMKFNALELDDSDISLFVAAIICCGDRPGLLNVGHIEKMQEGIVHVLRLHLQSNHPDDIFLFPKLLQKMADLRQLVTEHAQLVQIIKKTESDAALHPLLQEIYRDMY
Outline: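 Cells (HepG2) are transfected with multiple reporter transcription units, exposed to chemical for 24 h, then total RNA is reverse-transcribed and amplified. Labelled products are quantified by capillary electrophoresis; induction is referenced to DMSO.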

[12] = target: Retinoic acid receptor RXR-alpha (Homo sapiens) (UniProt P19793); experiment: ATG_RXRa_TRANS: Attagene TRANS-FACTORIAL HepG2 Assay for human Retinoid X Receptor alpha (RXRa) (AID 2283012)
Sequence of Retinoic acid receptor RXR-alpha (Homo sapiens) (P19793 whole entry, looked up, the tested form may be a part): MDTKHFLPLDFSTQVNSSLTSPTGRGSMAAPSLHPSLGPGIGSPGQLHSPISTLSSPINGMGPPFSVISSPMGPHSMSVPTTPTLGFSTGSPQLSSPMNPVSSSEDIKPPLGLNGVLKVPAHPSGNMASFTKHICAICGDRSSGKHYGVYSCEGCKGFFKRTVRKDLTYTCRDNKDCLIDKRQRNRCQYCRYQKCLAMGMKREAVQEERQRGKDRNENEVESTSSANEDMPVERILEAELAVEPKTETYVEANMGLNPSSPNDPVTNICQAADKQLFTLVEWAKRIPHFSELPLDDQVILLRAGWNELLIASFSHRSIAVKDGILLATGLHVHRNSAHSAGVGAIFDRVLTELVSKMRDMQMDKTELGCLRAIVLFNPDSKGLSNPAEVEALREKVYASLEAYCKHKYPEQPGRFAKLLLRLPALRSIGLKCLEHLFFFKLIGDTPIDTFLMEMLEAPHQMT
Outline: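 Measures exogenous chimeric NR-GAL4 activity in transfected HepG2 liver cells after 24 h of dosing. Induced reporter mRNA was detected by RT-PCR with capillary electrophoresis, and gain of signal was analysed against DMSO.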

[13] = target: human Retinoid X Receptor beta (RXRb), RXRB (gene 6257) (UniProt P28702); experiment: ATG_RXRb_TRANS: Attagene TRANS-FACTORIAL HepG2 Assay for human Retinoid X Receptor beta (RXRb) (AID 2283013)
Sequence of human Retinoid X Receptor beta (RXRb), RXRB (gene 6257) (P28702 whole entry, looked up, the tested form may be a part): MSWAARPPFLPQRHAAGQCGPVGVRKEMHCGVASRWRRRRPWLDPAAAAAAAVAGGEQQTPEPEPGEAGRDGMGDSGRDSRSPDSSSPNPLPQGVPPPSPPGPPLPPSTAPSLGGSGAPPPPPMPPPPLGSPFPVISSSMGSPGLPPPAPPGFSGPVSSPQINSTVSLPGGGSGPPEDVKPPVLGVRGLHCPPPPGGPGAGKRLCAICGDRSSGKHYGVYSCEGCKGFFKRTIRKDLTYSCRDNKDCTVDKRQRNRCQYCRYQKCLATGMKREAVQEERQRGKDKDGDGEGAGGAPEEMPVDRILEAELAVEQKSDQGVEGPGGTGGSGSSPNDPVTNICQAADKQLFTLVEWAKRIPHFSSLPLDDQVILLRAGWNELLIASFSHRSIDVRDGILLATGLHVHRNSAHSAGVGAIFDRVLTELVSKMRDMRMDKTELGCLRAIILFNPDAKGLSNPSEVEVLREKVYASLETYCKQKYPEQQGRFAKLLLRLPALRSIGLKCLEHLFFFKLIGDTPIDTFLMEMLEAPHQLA
Outline: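 Chimeric receptor-Gal4 activity was assessed in transiently transfected human HepG2 cells after 24 h exposure. Transcripts from GAL4-UAS reporters were quantified by fluorescent RT-PCR and capillary electrophoresis, with DMSO as negative control and baseline.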

[14] = TOX21_p53_BLA_p2_viability: Viability Assessment in the Tox21 HCT-116 p53 Agonism Beta-lactamase Assay, Phase 2 (AID 2283591);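 further: compound exposure lasted 16 h at 37 °C; actives lower the ATP signal meaning cytotoxicity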
Outline: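 HCT-116 p53-bla cells (4000/well) rested 5 h at 37C, then received compounds in DMSO (217-fold dilution) for 16 h at 37C, 5% CO2. After the CCF4 read, CellTiter-Glo was added; ATP luminescence was read after 30 min at room temperature.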

[15] = target: Cellular tumor antigen p53 (Homo sapiens) (UniProt P04637); experiment: TOX21_p53_BLA_p5_ratio: Tox21 HCT-116 p53 Agonism Beta-lactamase Assay, Ratio, Phase 5 (AID 2283599)
Sequence of Cellular tumor antigen p53 (Homo sapiens) (P04637 whole entry, looked up): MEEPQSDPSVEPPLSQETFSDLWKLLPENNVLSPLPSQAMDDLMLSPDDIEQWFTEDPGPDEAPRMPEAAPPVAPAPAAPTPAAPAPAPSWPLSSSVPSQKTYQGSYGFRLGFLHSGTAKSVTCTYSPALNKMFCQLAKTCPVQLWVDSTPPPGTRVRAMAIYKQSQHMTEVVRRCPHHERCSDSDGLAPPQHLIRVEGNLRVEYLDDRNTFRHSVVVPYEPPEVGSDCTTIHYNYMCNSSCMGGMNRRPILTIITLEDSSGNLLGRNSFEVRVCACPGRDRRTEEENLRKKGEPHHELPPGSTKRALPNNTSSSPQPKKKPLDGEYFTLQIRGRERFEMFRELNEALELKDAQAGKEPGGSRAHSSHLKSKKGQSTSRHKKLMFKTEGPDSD
Outline: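 HCT-116 cells carrying a p53-inducible beta-lactamase reporter were seeded at 4000 cells/well and dosed after 5 h with compound in DMSO (217-fold dilution). After 16 h at 37C, CCF4-AM substrate was added for 2 h, and the 460/530 nm emission ratio was scored as gain-of-signal versus DMSO.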

[16] = TOX21_p53_BLA_p5_viability: Viability Assessment in the Tox21 HCT-116 p53 Agonism Beta-lactamase Assay, Phase 5 (AID 2283600)
Outline: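 Viability is taken from cellular ATP content, measured by luciferase luminescence in the same wells after the beta-lactamase ratio read. Cells are seeded at 4000 per well and exposed to DMSO-dissolved compounds, diluted 217-fold, for 16 h.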

[17] = target: Cellular tumor antigen p53 (Homo sapiens) (UniProt P04637); experiment: TOX21_p53_BLA_p4_ratio: Tox21 HCT-116 p53 Agonism Beta-lactamase Assay, Ratio, Phase 4 (AID 2283601)
Outline: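 HCT116 cells carrying an inducible beta-lactamase reporter were plated at 4000 cells/well, rested 5 h, then exposed to compounds in DMSO (217-fold dilution) for 16 h at 37C. CCF4-AM substrate was loaded 2 h at room temperature; 460/530 nm emission ratio scored gain-of-signal versus DMSO.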

[18] = target: Hepatocyte nuclear factor 3-beta (Homo sapiens) (UniProt Q9Y261); experiment: ATG_FoxA2_CIS: Attagene CIS-FACTORIAL HepG2 Assay for human Forkhead box A2 (FOXA2) (AID 2282942; active means hit-call score of the fitted dose curve at least 0.9, where 1 is the maximum; inactive means score below 0.9); details: HepG2 cis-reporter transcription factor activity, 24 h; actives raise or lower the signal
Sequence of Hepatocyte nuclear factor 3-beta (Homo sapiens) (Q9Y261 whole entry, looked up): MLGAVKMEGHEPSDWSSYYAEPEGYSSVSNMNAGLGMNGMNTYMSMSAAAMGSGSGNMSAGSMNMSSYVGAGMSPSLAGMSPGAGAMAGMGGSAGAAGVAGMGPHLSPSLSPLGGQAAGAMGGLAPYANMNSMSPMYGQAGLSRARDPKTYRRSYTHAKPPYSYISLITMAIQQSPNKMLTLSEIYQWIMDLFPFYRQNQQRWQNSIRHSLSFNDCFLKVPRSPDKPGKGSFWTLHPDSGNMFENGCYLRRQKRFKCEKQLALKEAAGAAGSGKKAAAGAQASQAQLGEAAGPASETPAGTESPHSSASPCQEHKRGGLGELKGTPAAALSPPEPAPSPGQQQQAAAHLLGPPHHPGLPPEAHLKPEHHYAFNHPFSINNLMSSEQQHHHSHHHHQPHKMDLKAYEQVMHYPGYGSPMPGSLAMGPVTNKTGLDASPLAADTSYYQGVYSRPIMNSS
Outline: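 Endogenous transcription factor activity is captured via cis-element-driven reporter transcripts in transfected HepG2. Total RNA taken at 24 h post-dosing; labelled RT-PCR products resolved by capillary electrophoresis. Gain or loss fitted versus DMSO.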

[19] = ATG_NF_kB_CIS: Attagene CIS-FACTORIAL HepG2 Assay for human Nuclear Factor Kappa B (NF-kB) (AID 2282991; active means hit-call score of the fitted dose curve at least 0.9, where 1 is the maximum; inactive means score below 0.9); details: HepG2 Attagene cis-factorial NF-kB reporter mRNA; actives raise or lower the signal
Outline: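 Readout is reporter transcript level, gain or loss versus DMSO, measured 24 h post-dose via RT-PCR, fluorescent labelling and capillary electrophoresis. Human HepG2 liver cells carried transiently transfected CIS reporter constructs reflecting endogenous factors.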

[20] = target: Cellular tumor antigen p53 (Homo sapiens) (UniProt P04637); experiment: TOX21_p53_BLA_p3_ratio: Tox21 HCT-116 p53 Agonism Beta-lactamase Assay, Ratio, Phase 3 (AID 2283596)
Outline: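 Cells were seeded at 4000/well, rested 5 h at 37C, then dosed with DMSO compound solutions (217-fold dilution) for 16 h. CCF4-AM substrate was loaded for 2 h at room temperature, and the 460/530 nm emission ratio was fitted for gain of signal versus DMSO.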

Measured: AC50

C=C(C)C(=O)OCC1CCCO1 (stereo unspecified)
not listed: [18] | [19] | [20]
inactive: all other assays above

CC1=C(CC=O)C(C)(C)CCC1
not listed: [1] | [3] | [6] | [8] | [11] | [13]
inactive: all other assays above

N#CCN(CC#N)CCN(CC#N)CC#N
not listed: [1] | [4] | [5] | [11] | [14] | [15] | [17] | [20]
inactive: all other assays above

CCCN[C@H]1CCc2nc(N)sc2C1
inactive: [18] | [2] | [5] | [6] | [19] | [13] | [14] | [20] | [15] | [16] | [17]

Cc1ccccc1S(=O)(=O)O
not listed: [3] | [6] | [7] | [9] | [13] | [15] | [19]
inactive: all other assays above

CCCCCCCCCCCCCC
inactive: [4] | [6] | [9] | [10] | [19] | [12] | [13] | [14] | [20] | [15] | [17]

OCCN(CCO)c1cccc(Cl)c1
not listed: [1] | [2] | [3] | [4] | [5] | [9] | [11] | [16]
inactive: all other assays above

OCCc1ccccn1
not listed: [1] | [7] | [9] | [11] | [13] | [15] | [18] | [19]
inactive: all other assays above

CCC(C)C1N=C(C)C(C)S1 (stereo unspecified)
not listed: [4] | [5] | [6] | [8] | [11] | [16]
inactive: all other assays above

CCO[Si](CCCN)(OCC)OCC
not listed: [1] | [2] | [4] | [9] | [10] | [13] | [18]
inactive: all other assays above

CCC(C)(CCC(C)C)C(=O)O (stereo unspecified)
inactive: [1] | [2] | [4] | [5] | [8] | [9] | [10] | [19] | [11]

Cc1cccnc1
inactive: [18] | [2] | [5] | [6] | [7] | [9] | [19] | [12]

CC/C=C/CCO
not listed: [1] | [6] | [8] | [9] | [11] | [12] | [19]
inactive: all other assays above

CCC(C)=NO
not listed: [4] | [7] | [10] | [12] | [13] | [16] | [19]
inactive: all other assays above

CCC(C)NC(N)=O (stereo unspecified)
inactive: [18] | [2] | [4] | [5] | [6] | [7] | [9] | [19] | [12] | [20]

CC[N+](CC)(CC(=O)Nc1c(C)cccc1C)Cc1ccccc1 (tested in a mixture with another compound)
inactive: [18] | [7] | [8] | [10]

Brc1ccc(Oc2ccc(Br)cc2)cc1
not listed: [5] | [8] | [10] | [11] | [19]
inactive: all other assays above

CC(O)(P(=O)(O)O)P(=O)(O)O
inactive: [18] | [2] | [4] | [5] | [11] | [12] | [13]

OCCOCCOCCOCCOCCO
not listed: [2] | [3] | [6] | [8] | [12] | [13] | [18] | [19]
inactive: all other assays above

CC(C)CC(=O)CC(C)C
inactive: [2] | [4] | [7] | [10] | [19] | [12] | [14] | [20] | [15] | [16] | [17]

O=C(O)c1ccccc1C(=O)O
not listed: [5] | [7] | [11]
inactive: all other assays above

CCCCCCCCCCCCCCCCCC[N+](C)(C)C
active: [1] 42.5 µM | [18] 45.4 µM | [4] 39.2 µM | [5] 40.1 µM | [6] 45.4 µM | [8] 37.3 µM | [9] 16.2 µM | [10] 16.8 µM | [19] 3.31 µM | [11] 40.9 µM | [14] 46.2 µM | [20] 72.7 µM | [15] 75 µM | [16] 62.8 µM | [17] 75.3 µM
inactive: [3] | [7] | [12]
